{"source": "ChEMBL document CHEMBL3433997", "about": "“St. Jude Leishmania screening dataset” (2016)"}
{"biological_target": "Solute carrier family 2, facilitated glucose transporter member 1 (Homo sapiens) (UniProt P11166)", "sequence (P11166 whole entry)": "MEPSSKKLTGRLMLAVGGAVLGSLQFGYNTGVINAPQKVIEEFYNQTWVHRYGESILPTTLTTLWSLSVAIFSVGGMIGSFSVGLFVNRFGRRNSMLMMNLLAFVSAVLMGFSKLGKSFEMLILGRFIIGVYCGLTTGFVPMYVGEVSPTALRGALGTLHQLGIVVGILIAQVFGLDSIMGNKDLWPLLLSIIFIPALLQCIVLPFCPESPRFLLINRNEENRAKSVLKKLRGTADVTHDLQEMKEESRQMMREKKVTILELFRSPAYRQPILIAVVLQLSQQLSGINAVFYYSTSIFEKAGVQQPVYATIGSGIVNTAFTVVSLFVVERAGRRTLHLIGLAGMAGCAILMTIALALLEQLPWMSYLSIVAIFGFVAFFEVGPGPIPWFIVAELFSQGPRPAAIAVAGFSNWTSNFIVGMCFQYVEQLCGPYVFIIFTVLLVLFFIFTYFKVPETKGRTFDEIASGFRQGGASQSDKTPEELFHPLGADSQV", "experiment": "ST_JUDE_LEISH: Cytotoxicity at 2uM final concentration against transgenic Leishmania Mexicana promastigotes LmGLUT1 that are glucose transport deficient and complemented with the human glucose transporter GLUT1. Activity is measured by DNA content using SYBR green in vitro", "type": "functional", "units": {"inhibition": "%"}}
{"smiles": "COCCn1c(Sc2ccc(C#N)c([N+](=O)[O-])c2)nnc1-c1ccc(N(C)C)cc1", "inhibition": 13}
{"smiles": "Cc1ccc(CN2CCCN(Cc3cccc(NC(=O)c4cc5ccccc5s4)c3)CC2)cc1", "inhibition": -0.92}
{"smiles": "CCN(CC)CCCN1CCN(C(=O)c2cccc(-c3noc(C(F)(F)F)n3)c2)CC1", "inhibition": 5.54}
{"smiles": "CC(C)N(C(=O)CSc1nc2cc(Cl)ccc2c(=O)n1Cc1ccccc1)C(C)C", "inhibition": 0.98}
{"smiles": "O=C(/C=C/c1ccc(Cl)c(Cl)c1)NCCCCCN1CCC(NC(=S)Nc2ccc(F)cc2F)CC1", "inhibition": 16.5}
{"smiles": "COc1ccc(CN2CCC(CNCCc3ccccc3Cl)CC2)cc1", "inhibition": 19.2}
{"smiles": "Cc1ccc(Nc2nccc(NCC(O)c3cccc(C)c3)n2)cc1", "note": "(stereo not given)", "inhibition": 5.47}
{"smiles": "O=C(NCCCCN1CCC(c2ccc3c(c2OCCO)CCCC3)CC1)c1sc(-c2ccc(C(F)(F)F)cc2)nc1CO", "inhibition": 3.31}
{"smiles": "CC(C)(C)c1ccc(NC(=O)c2cccc(CN3CCCN(Cc4ccsc4)CC3)c2)cc1", "inhibition": 5.17}
{"smiles": "Cc1cccc2nc(-c3cccc(-c4ccc(NC(=O)Cc5ccon5)cc4)c3)[nH]c12", "inhibition": 14.2}
{"smiles": "Cc1noc(C)c1-c1cccc(C(=O)NC2CCN(CCNC(=O)C(c3ccccc3)c3ccccc3)CC2)c1", "inhibition": 2.71}
{"smiles": "Fc1cc(Cl)ccc1Nc1ccnc2cc(-c3ccc(CN4CCOCC4)o3)ccc12", "inhibition": 20.6}
{"smiles": "N#Cc1cccc(NC(=O)Nc2cccc(-c3cccc(-c4nc5ccccc5[nH]4)c3)c2)c1", "inhibition": 5.25}
{"smiles": "CCn1c(-c2nonc2N)nc2c(-c3cccc(Cl)c3)ncc(OCCCNCc3cnc(C)nc3N)c21", "inhibition": 0.16}
{"smiles": "Cc1n[nH]c(C)c1C1CCN(CC2CCC(NC(=O)/C=C/c3ccc(Cl)c(Cl)c3)CC2)CC1", "note": "(stereo not given)", "inhibition": 4.43}
{"smiles": "O=S(=O)(NCCN1CCCC1)c1cccc(-c2ccccc2CNC2Cc3ccccc3C2)c1", "inhibition": 60.1}
{"smiles": "O=C(/C=C/c1ccc(Cl)c(Cl)c1)N1CCC(CN2CCC(c3c[nH]c4ncccc34)CC2)CC1", "inhibition": 4.3}
{"smiles": "CCCC(=O)NC(c1ccc(C)cc1)c1ccc2cccnc2c1O", "note": "(stereo not given)", "inhibition": 3.47}
{"smiles": "COC(=O)c1cccc(NC(=O)NC2CCN(c3ccnc(Nc4cc(OC)c(OC)c(OC)c4)n3)C2)c1", "note": "(stereo not given)", "inhibition": 10.5}
{"smiles": "Cc1ccc(Oc2c(-c3ccccc3CN3CCCC3CN(C)C)cnn(C)c2=O)cn1", "note": "(stereo not given)", "inhibition": 6.33}
{"smiles": "CCn1c(-c2nonc2N)nc2c(-c3cccc(NC(=O)Nc4ccc(C#N)cc4)c3)ncc(OCCCN)c21", "inhibition": 1.92}
{"smiles": "c1ccc2c(c1)CN(Cc1cc3ccccc3[nH]1)CC1(CCN(Cc3c[nH]c4cnccc34)CC1)O2", "inhibition": 1.1}
{"smiles": "CCCCCN1CCCC(CNS(=O)(=O)c2ccc(C(=O)Nc3ccc(C(F)(F)F)cc3)cc2)C1", "note": "(stereo not given)", "inhibition": -1.01}
{"smiles": "O=C(NCCc1ccc(O)cc1)n1c2ccccc2c2ccccc21", "inhibition": 2.7}
{"smiles": "CCc1cccc(-n2c(=O)c3cccnc3n2CC(=O)NC2CCCC2)c1", "inhibition": 3.43}
{"smiles": "O=C(/C=C/c1ccc(Cl)c(Cl)c1)NC1CCN(Cc2ccc(O)cc2)C1", "note": "(stereo not given)", "inhibition": 1.46}
{"smiles": "CC(C)CNc1c2c(nc3cnn(-c4c5c(nc6cn[nH]c46)CCCC5)c13)CCCC2", "inhibition": -3.17}
{"smiles": "O=S(=O)(NCCN1CCCC1)c1cccc(-c2ccc(CNCc3ccc(F)cc3)cc2)c1", "inhibition": 7.08}
{"smiles": "N#Cc1cccc(NC(=O)c2ccc(S(=O)(=O)NCC3CCCN3CC3CCCCC3)cc2)c1", "note": "(stereo not given)", "inhibition": 2.47}
{"smiles": "COc1cc(Nc2nccc(N3CCC(NC(=O)Nc4cccc(C(C)=O)c4)C3)n2)cc(OC)c1OC", "note": "(stereo not given)", "inhibition": 2.52}
{"smiles": "O=C(NC1CCN(Cc2ccc(Cl)cc2)CC1)c1cn(-c2ccccc2)nc1-c1cccnc1", "inhibition": 1.12}
{"smiles": "Oc1ccc(CCNc2nc(NCc3ccccc3-c3ccccc3)nc(N3CCCNCC3)n2)cc1", "inhibition": 0.19}
{"smiles": "COc1ccc2ccc(F)c(CC(=O)N3CCOC(CNCc4cccc(-c5ccc(F)cc5)n4)C3)c2n1", "note": "(stereo not given)", "inhibition": -1.79}
{"smiles": "c1ccc2c(NCCCCCCNc3ccnc4ccccc34)ccnc2c1", "inhibition": -2.25}
{"smiles": "CCCC(C)C(=O)N1CCOC(COCc2cccc(C(F)(F)F)c2)(c2ccc(Cl)cc2)C1", "note": "(stereo not given)", "inhibition": -0.83}
{"smiles": "O=C(/C=C/c1ccc(Cl)cc1)NCCCCCN1CCC(C(=O)Nc2cccc(Cl)c2)CC1", "inhibition": 2.16}
{"smiles": "O=C(Nc1cc(C(F)(F)F)cc(C(F)(F)F)c1)c1cccc([N+](=O)[O-])c1", "inhibition": 3.73}
{"smiles": "CCOc1cc(CC)ccc1C1CCN(CCN2CCC(CNC(=O)c3ccc(-c4ccc(C#N)cc4)cc3)CC2)CC1", "inhibition": 16.2}
{"smiles": "CN(Cc1cccc(O)c1)C1CCN(c2cc(NC(=O)c3ccc(F)cc3)ccn2)C1", "note": "(stereo not given)", "inhibition": 1.94}
{"smiles": "CC[C@H](NC(=O)c1c(CN2CCC(N3CCCCC3)CC2)c(-c2ccccc2)nc2cc(O)ccc12)c1ccccc1", "inhibition": -0.16}
{"biological_target": "Hexose transporter 1 (Plasmodium falciparum) (UniProt O97467)", "experiment": "ST_JUDE_LEISH: Cytotoxicity at 2uM final concentration against transgenic Leishmania Mexicana promastigotes LmPfHT that are glucose transport deficient and complemented with the Plasmodium falciparum hexose transporter. Activity is measured by DNA content using SYBR green in vitro", "type": "functional", "units": {"inhibition": "%"}}
{"smiles": "COCCn1c(Sc2ccc(C#N)c([N+](=O)[O-])c2)nnc1-c1ccc(N(C)C)cc1", "inhibition": 13.5}
{"smiles": "Cc1ccc(CN2CCCN(Cc3cccc(NC(=O)c4cc5ccccc5s4)c3)CC2)cc1", "inhibition": -0.94}
{"smiles": "CCN(CC)CCCN1CCN(C(=O)c2cccc(-c3noc(C(F)(F)F)n3)c2)CC1", "inhibition": 4.63}
{"smiles": "CC(C)N(C(=O)CSc1nc2cc(Cl)ccc2c(=O)n1Cc1ccccc1)C(C)C", "inhibition": 2.14}
{"smiles": "O=C(/C=C/c1ccc(Cl)c(Cl)c1)NCCCCCN1CCC(NC(=S)Nc2ccc(F)cc2F)CC1", "inhibition": 14.9}
{"smiles": "COc1ccc(CN2CCC(CNCCc3ccccc3Cl)CC2)cc1", "inhibition": 11.1}
{"smiles": "Cc1ccc(Nc2nccc(NCC(O)c3cccc(C)c3)n2)cc1", "note": "(stereo not given)", "inhibition": 4.73}
{"smiles": "O=C(NCCCCN1CCC(c2ccc3c(c2OCCO)CCCC3)CC1)c1sc(-c2ccc(C(F)(F)F)cc2)nc1CO", "inhibition": 2.17}
{"smiles": "CC(C)(C)c1ccc(NC(=O)c2cccc(CN3CCCN(Cc4ccsc4)CC3)c2)cc1", "inhibition": 1.84}
{"smiles": "Cc1cccc2nc(-c3cccc(-c4ccc(NC(=O)Cc5ccon5)cc4)c3)[nH]c12", "inhibition": 12.3}
{"smiles": "Cc1noc(C)c1-c1cccc(C(=O)NC2CCN(CCNC(=O)C(c3ccccc3)c3ccccc3)CC2)c1", "inhibition": 1.09}
{"smiles": "Fc1cc(Cl)ccc1Nc1ccnc2cc(-c3ccc(CN4CCOCC4)o3)ccc12", "inhibition": 52.9}
{"smiles": "N#Cc1cccc(NC(=O)Nc2cccc(-c3cccc(-c4nc5ccccc5[nH]4)c3)c2)c1", "inhibition": 5.22}
{"smiles": "CCn1c(-c2nonc2N)nc2c(-c3cccc(Cl)c3)ncc(OCCCNCc3cnc(C)nc3N)c21", "inhibition": -3.01}
{"smiles": "Cc1n[nH]c(C)c1C1CCN(CC2CCC(NC(=O)/C=C/c3ccc(Cl)c(Cl)c3)CC2)CC1", "note": "(stereo not given)", "inhibition": 4.25}
{"smiles": "O=S(=O)(NCCN1CCCC1)c1cccc(-c2ccccc2CNC2Cc3ccccc3C2)c1", "inhibition": 16}
{"smiles": "O=C(/C=C/c1ccc(Cl)c(Cl)c1)N1CCC(CN2CCC(c3c[nH]c4ncccc34)CC2)CC1", "inhibition": 3.52}
{"smiles": "CCCC(=O)NC(c1ccc(C)cc1)c1ccc2cccnc2c1O", "note": "(stereo not given)", "inhibition": 4.55}
{"smiles": "COC(=O)c1cccc(NC(=O)NC2CCN(c3ccnc(Nc4cc(OC)c(OC)c(OC)c4)n3)C2)c1", "note": "(stereo not given)", "inhibition": 6.39}
{"smiles": "Cc1ccc(Oc2c(-c3ccccc3CN3CCCC3CN(C)C)cnn(C)c2=O)cn1", "note": "(stereo not given)", "inhibition": 4.63}
{"smiles": "CCn1c(-c2nonc2N)nc2c(-c3cccc(NC(=O)Nc4ccc(C#N)cc4)c3)ncc(OCCCN)c21", "inhibition": -0.33}
{"smiles": "c1ccc2c(c1)CN(Cc1cc3ccccc3[nH]1)CC1(CCN(Cc3c[nH]c4cnccc34)CC1)O2", "inhibition": -0.02}
{"smiles": "CCCCCN1CCCC(CNS(=O)(=O)c2ccc(C(=O)Nc3ccc(C(F)(F)F)cc3)cc2)C1", "note": "(stereo not given)", "inhibition": -0.37}
{"smiles": "O=C(NCCc1ccc(O)cc1)n1c2ccccc2c2ccccc21", "inhibition": 4.05}
{"smiles": "CCc1cccc(-n2c(=O)c3cccnc3n2CC(=O)NC2CCCC2)c1", "inhibition": 12}
{"smiles": "O=C(/C=C/c1ccc(Cl)c(Cl)c1)NC1CCN(Cc2ccc(O)cc2)C1", "note": "(stereo not given)", "inhibition": -0.06}
{"smiles": "CC(C)CNc1c2c(nc3cnn(-c4c5c(nc6cn[nH]c46)CCCC5)c13)CCCC2", "inhibition": -1.12}
{"smiles": "O=S(=O)(NCCN1CCCC1)c1cccc(-c2ccc(CNCc3ccc(F)cc3)cc2)c1", "inhibition": 3.37}
{"smiles": "N#Cc1cccc(NC(=O)c2ccc(S(=O)(=O)NCC3CCCN3CC3CCCCC3)cc2)c1", "note": "(stereo not given)", "inhibition": 4.27}
{"smiles": "COc1cc(Nc2nccc(N3CCC(NC(=O)Nc4cccc(C(C)=O)c4)C3)n2)cc(OC)c1OC", "note": "(stereo not given)", "inhibition": 2.96}
{"smiles": "O=C(NC1CCN(Cc2ccc(Cl)cc2)CC1)c1cn(-c2ccccc2)nc1-c1cccnc1", "inhibition": 0.95}
{"smiles": "Oc1ccc(CCNc2nc(NCc3ccccc3-c3ccccc3)nc(N3CCCNCC3)n2)cc1", "inhibition": 2.05}
{"smiles": "COc1ccc2ccc(F)c(CC(=O)N3CCOC(CNCc4cccc(-c5ccc(F)cc5)n4)C3)c2n1", "note": "(stereo not given)", "inhibition": 0.05}
{"smiles": "c1ccc2c(NCCCCCCNc3ccnc4ccccc34)ccnc2c1", "inhibition": -0.51}
{"smiles": "CCCC(C)C(=O)N1CCOC(COCc2cccc(C(F)(F)F)c2)(c2ccc(Cl)cc2)C1", "note": "(stereo not given)", "inhibition": 0.15}
{"smiles": "O=C(/C=C/c1ccc(Cl)cc1)NCCCCCN1CCC(C(=O)Nc2cccc(Cl)c2)CC1", "inhibition": 2.2}
{"smiles": "O=C(Nc1cc(C(F)(F)F)cc(C(F)(F)F)c1)c1cccc([N+](=O)[O-])c1", "inhibition": 4.66}
{"smiles": "CCOc1cc(CC)ccc1C1CCN(CCN2CCC(CNC(=O)c3ccc(-c4ccc(C#N)cc4)cc3)CC2)CC1", "inhibition": 13}
{"smiles": "CN(Cc1cccc(O)c1)C1CCN(c2cc(NC(=O)c3ccc(F)cc3)ccn2)C1", "note": "(stereo not given)", "inhibition": 2.9}
{"smiles": "CC[C@H](NC(=O)c1c(CN2CCC(N3CCCCC3)CC2)c(-c2ccccc2)nc2cc(O)ccc12)c1ccccc1", "inhibition": -0.44}
